EPAC1 antag – blocks human EPAC1 exchange factor; O95398; EPAC1 GEF assay, Rap1b-BODIPY-GDP exchange fluorescence; Potency, µM (top dose mostly 115 µM), usual class: inhibitors; actives 0.14% (n = 360,000); also: nearly all actives have a fitted effect of over 50% in size
FBPA coupling cs – coupling enzyme interference in Giardia aldolase counter-screen | coupling enzyme system counterscreen, AmpLite Red fluorescence | activity change, negative = inhibition, % at 58.2 µM, hits read low | actives 0.67% (n = 290,000); in the data active = activity change below about -30%
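Final compound at 57.5 uM, incubated 10 min at RT with coupling enzyme reagent (glyceraldehyde-3-phosphate), then 20 min with substrate and AmpLite Red detection. Fluorescence read at 525/598 nm; tests interference with the coupling assay, not aldolase inhibition.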
EPAC1 agonist – activates human EPAC1 exchange factor; AID 720707; EPAC1 agonist qHTS, biochemical assay; response scale: 100% = response to 6.5 mM cAMP; actives 0.073% (n = 360,000); O95398; Potency, µM (doses to about 154 µM), most hits filed as activators; also: nearly all actives have a fitted effect of over 60% in size
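Nucleotide exchange assay: 100 nM EPAC1 with 250 nM Rap1B loaded with BODIPY-GDP and 50 uM GDP, room temperature. Fluorescence (480/540 nm) read every 5 min for 30 min; signal change normalized to 6.5 mM cAMP as full agonist.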
EPAC2 agonist – EPAC2 (human) agonism. Q8WZA2. EPAC2 activation, biochemical qHTS; response scale: 100% = 6.5 mM cAMP response. Potency, µM (series often up to 154 µM), most hits filed as activators. actives 0.079% (n = 360,000). AID 720711; also: nearly all actives have a fitted effect of over 50% in size
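In this primary screen, activation is scored as increased exchange of BODIPY-GDP from Rap1B by 100 nM EPAC2, with 50 uM GDP as competitor. Signal is normalized to the 6.5 mM cAMP agonist control.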
USP1-UAF1 inh – blocks the human USP1/UAF1 deubiquitinase complex; actives 0.23% (n = 390,000); Potency, µM (titrated, usually from 57.1 µM), usual class: inhibitors; AID 743255; O94782; recombinant USP1/UAF1, Ub-Rhodamine cleavage fluorescence; also: nearly all actives have a fitted effect of over 60% in size
Target sequence (O94782 whole entry, looked up): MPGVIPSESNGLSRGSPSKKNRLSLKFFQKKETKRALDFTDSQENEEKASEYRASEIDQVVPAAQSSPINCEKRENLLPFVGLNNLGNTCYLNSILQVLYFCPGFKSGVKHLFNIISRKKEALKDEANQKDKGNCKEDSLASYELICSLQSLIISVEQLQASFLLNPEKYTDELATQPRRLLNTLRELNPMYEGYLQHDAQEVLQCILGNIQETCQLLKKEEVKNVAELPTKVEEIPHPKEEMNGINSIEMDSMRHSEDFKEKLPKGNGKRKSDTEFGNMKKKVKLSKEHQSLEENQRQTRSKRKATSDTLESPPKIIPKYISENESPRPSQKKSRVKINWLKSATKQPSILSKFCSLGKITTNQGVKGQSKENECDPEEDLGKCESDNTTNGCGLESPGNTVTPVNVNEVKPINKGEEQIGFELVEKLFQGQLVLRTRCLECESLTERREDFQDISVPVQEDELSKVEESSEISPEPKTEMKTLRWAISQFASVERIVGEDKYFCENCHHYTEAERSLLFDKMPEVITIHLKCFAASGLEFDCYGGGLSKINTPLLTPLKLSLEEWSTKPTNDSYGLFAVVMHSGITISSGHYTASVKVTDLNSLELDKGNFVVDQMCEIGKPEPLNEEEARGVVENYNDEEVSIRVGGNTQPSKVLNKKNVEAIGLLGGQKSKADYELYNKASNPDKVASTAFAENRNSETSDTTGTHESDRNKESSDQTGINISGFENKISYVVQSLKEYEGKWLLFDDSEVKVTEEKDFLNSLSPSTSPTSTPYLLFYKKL
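1 nM enzyme complex + cpd, 15 min RT; start with Ub-Rho 150nM final; kinetic fluorescence ex 480/em 540, 6 reads q60 s. Buffer 50mM HEPES pH 7.8, 0.5mM EDTA, 0.1 mg/ml BSA, 1mM TCEP, 0.01% Tween-20.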
EPAC2 antag – antagonists of human EPAC2; Q8WZA2; EPAC2 GEF exchange of Rap1B-BODIPY-GDP, fluorescence; Potency, µM (highest dose often 114 µM), hits mostly inhibitors; actives 0.18% (n = 360,000); AID 720708; also: nearly all actives have a fitted effect of over 45% in size
Each line names hits and unclear results; the compound was inactive in the other large screens. A selection: hits, their analogues and other compounds. The true share with any hit is near 0.87%. Unless noted, calls follow the shape of the dose curve; as a rule, active = well fitted curve in the direction sought with a large enough effect; inconclusive = small, poorly fitted or top-dose-only effect, or another doubt; inactive = no such curve, though single readings can be large; an effect the other way counts as inactive or inconclusive.

c1cn2cc(CN3CCOCC3)nc2s1	none
Cc1cc(C)n(CC(O)COCc2ccccc2)n1 (stereo not given)	none
Cc1cc(C(=O)OCC(=O)NCc2ccccc2)c(C)o1	none
Nc1c(Cl)ncnc1N/N=C/c1ccc(O)cc1	EPAC1 antag inconclusive, EPAC2 antag 28µM
CCc1ccccc1NC(=O)c1cccc(NC(=O)/C=C/c2ccco2)c1	none
Brc1ccc2[nH]ncc2c1	none
CCOc1ccc(Oc2ccccc2NC(=O)CN2C(=O)NC3(CCCC3)C2=O)cc1	EPAC1 agonist 28µM (no result: FBPA coupling cs)
C/C(=C\C(=S)Nc1ccccc1)Nc1ccc2ccccc2c1	FBPA coupling cs -37
CC1CCC/C(=C\Nc2ccc(O)cc2)C1=O (stereo not given)	EPAC1 antag inconclusive, FBPA coupling cs -38
O=C1C(=Cc2cccs2)C(=O)c2ccccc21	none
C/C(=C\C(=S)Nc1ccccc1)Nc1cccc2ccccc12	FBPA coupling cs -49
COc1cc2c(c(OC)c1OC)C(c1ccc(O)cc1)CC(=O)O2 (stereo not given)	FBPA coupling cs -32.4, USP1-UAF1 inh inconclusive
Cn1cnnc1SCC(=O)Nc1sc2c(c1C#N)CCCCC2	FBPA coupling cs -42.1
CC1CCCCC12NC(=O)N(CC(=O)Nc1cccnc1Cl)C2=O (stereo not given)	none (no result: FBPA coupling cs)
COc1ccc(-n2c(C)cc(C(=O)CN3C(=O)C(=O)N(Cc4ccccc4)C3=O)c2C)cc1	none
O=C1NC(=O)C2(N1)c1ccccc1-c1ccccc12	none (no result: FBPA coupling cs)
COc1ccccc1-n1c(C)c2c(OC)cccc(=O)c2c1C	none
O=C(O)c1cccc(N2C(=O)c3cccc4c(Cl)ccc(c34)C2=O)c1	none
O=C(O)CN1C(=O)/C(=C\c2cc(Br)ccc2OCc2ccccc2F)SC1=S	EPAC1 antag inconclusive, USP1-UAF1 inh inconclusive, EPAC2 antag 56µM
CC(=O)CCc1oc2ccc(C)cc2c1Cc1ccccc1	EPAC1 antag inconclusive, EPAC2 antag inconclusive
CNc1cc(N2CCCC2)ccc1[N+](=O)[O-]	none
CCN(Cc1ccccc1)C(=O)CCc1nc(CN2CCN(C(=O)c3ccc([N+](=O)[O-])cc3)CC2)no1	none
CC(=O)Oc1ccc2c(c1)O/C(=C\c1ccncc1)C2=O	EPAC1 agonist 89µM, EPAC2 agonist inconclusive, USP1-UAF1 inh 28µM
CCOC(=O)c1c(C)sc(-c2c(-c3ccc4c(c3)OCCO4)[nH]c3c2c(=O)[nH]c(=O)n3C)c1O	USP1-UAF1 inh 25µM (no result: EPAC1 antag, FBPA coupling cs, EPAC1 agonist, EPAC2 agonist, EPAC2 antag)
COC(=O)c1cn(C(=O)c2ccccc2Cl)c2ccccc12	EPAC2 antag 28µM
O=c1oc2ccccc2c(Nc2cc3ccccc3cc2O)c1[N+](=O)[O-]	EPAC1 antag inconclusive, FBPA coupling cs -56
CCSc1nnc(-c2sc3nnc(-c4ccccc4)c(-c4ccccc4)c3c2N)o1	EPAC2 agonist 100µM, USP1-UAF1 inh 18µM
COc1ccc([N+](=O)[O-])cc1N(CC(O)CN1CCCC1)S(=O)(=O)c1ccc(C)cc1 (stereo not given)	none
CC(=O)Oc1ccc(OC(C)=O)c(S(=O)(=O)c2ccc(C)c(C)c2)c1	none
Oc1sc(C=Nc2ccccc2)c2ccccc12	EPAC2 agonist inconclusive, USP1-UAF1 inh 28µM
Oc1c(Br)cc(Br)cc1CNc1ccc(F)cc1	FBPA coupling cs -33, EPAC2 antag inconclusive
COc1ccc(/C=C/C(=O)Nc2cccc(N3CCOCC3)c2)cc1OC	none
c1ccc(Cc2nnc3n2N=C(c2ccccc2)CS3)cc1	FBPA coupling cs -54.4
Cc1ccsc1C1C2=C(CC(C)(C)CC2=O)Nc2ncnn21 (stereo not given)	none
